Screening results (PubChem BioAssay)
Hits are enriched below; roughly 4.1% of the tested compounds scored in any of these assays.
Mdm2 MdmX PPI = inhibitors of human Mdm2/MdmX interaction; AID 485346; inhibition, % at 8 µM; O15151+Q00987; actives 3% (n = 330,000); SaOS-2 split-luciferase Mdm2/MdmX complementation, luminescence;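 active = inhibition of at least 50% at 8 µM in the primary screen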
Target sequence (O15151 whole entry, looked up): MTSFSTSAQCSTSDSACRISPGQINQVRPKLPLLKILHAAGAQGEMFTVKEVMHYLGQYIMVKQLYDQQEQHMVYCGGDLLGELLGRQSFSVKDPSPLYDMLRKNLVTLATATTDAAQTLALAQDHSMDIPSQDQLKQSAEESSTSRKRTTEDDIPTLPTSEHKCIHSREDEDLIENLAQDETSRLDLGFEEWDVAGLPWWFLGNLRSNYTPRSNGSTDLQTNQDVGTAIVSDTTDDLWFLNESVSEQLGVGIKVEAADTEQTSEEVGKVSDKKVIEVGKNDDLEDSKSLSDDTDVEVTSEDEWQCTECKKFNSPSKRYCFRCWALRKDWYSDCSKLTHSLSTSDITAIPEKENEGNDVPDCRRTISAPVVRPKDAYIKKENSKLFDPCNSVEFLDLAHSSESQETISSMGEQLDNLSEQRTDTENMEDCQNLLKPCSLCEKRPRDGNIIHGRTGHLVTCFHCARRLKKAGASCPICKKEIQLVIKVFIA
Target sequence (Q00987 whole entry, looked up): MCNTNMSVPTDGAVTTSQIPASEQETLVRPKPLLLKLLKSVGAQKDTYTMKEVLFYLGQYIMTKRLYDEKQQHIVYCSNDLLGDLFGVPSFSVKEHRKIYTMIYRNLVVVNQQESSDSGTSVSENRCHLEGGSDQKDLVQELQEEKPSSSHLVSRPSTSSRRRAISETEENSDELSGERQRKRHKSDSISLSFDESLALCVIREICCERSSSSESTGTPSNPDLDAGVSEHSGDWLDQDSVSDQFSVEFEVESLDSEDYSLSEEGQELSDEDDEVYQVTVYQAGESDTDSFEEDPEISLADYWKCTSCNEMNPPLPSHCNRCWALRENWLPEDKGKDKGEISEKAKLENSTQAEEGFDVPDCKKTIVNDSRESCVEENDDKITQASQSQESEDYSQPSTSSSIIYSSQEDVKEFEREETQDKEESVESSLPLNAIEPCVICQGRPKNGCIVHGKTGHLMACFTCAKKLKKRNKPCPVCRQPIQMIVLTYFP
Jurkat NFkB inh = lowers PMA/ionomycin-induced NF-kB signal in Jurkat cells; PMA/ionomycin-induced NF-kB luciferase reporter, luminescence; inhibition, % at 4 µM; actives 0.53% (n = 330,000); AID 435003; in the data active = inhibition above about 50%
KLF5 inh = kruppel-like factor 5 inhibition. DLD-1 KLF5 promoter-luciferase reporter, luminescence. inhibition, % at 5 µM. actives 0.23% (n = 290,000). AID 1700;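 active = inhibition above a per-plate limit of that plate's mean compound inhibition plus 3 SD, cut at about 60% in these data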;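 note: higher means less KLF5 promoter-driven luciferase light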
697 NFkB inh = lowers PMA/ionomycin-induced NF-kB signal in 697 B cells; AID 435022; inhibition, % at 4 µM; actives 0.33% (n = 330,000); 697 B-cell NF-kB luciferase reporter, 16 h; in the data active = inhibition above about 35%
aSyn UTR inh = 5' untranslated region of α-synuclein, MLPCN primary screen. inhibition, % (tested at 7.5 µM). actives 0.82% (n = 300,000). alpha-synuclein 5'UTR reporter, inhibitor activity; in the data active = inhibition above about 60%;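 note: H4 neuroglioblastoma cells stably carrying SNCA 5'UTR luciferase fusion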
Gli-Sufu antag = Gli-Sufu pathway antagonism | Sufu-KO-LIGHT fibroblasts, Gli luciferase reporter luminescence | actives 0.74% (n = 340,000) | inhibition, % at 5 µM | AID 588413;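 active = inhibition above about 55%, limit read from the data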
Mdm2-MdmX conf = human Mdm2/MdmX binding inhibition, confirmed; shares compounds with Mdm2 MdmX PPI; luminescent assay; inhibition, % at 8 µM; actives 55% (n = 10,000); in the data active = inhibition above about 40%
Full FLuc ctr = inhibits full-length luciferase, flagging false Mdm2/MdmX hits; SaOS-2 full-length luciferase counterscreen, luminescence; shares compounds with Mdm2 MdmX PPI; AID 504607; inhibition, % at 8 µM; actives 77% (n = 6,200);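 active = mean inhibition at 8 µM reaching about 37%, which flags the compound as non-specific, limit read from the data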;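 note: p53-null SaOS-2 cells with luciferase driven by a doxycycline-inducible promoter; compound on cells about two nights before reading with doxycycline added after day one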
Large screens that a line does not name were inactive (follow-up assays come after a bar, where shown).

O=C(CCN1C(=O)/C(=C/c2cccs2)SC1=S)Nc1cccc(O)c1	none
COc1cccc(/C=N/n2c(N)c(S(=O)(=O)c3cccs3)c3nc4ccccc4nc32)c1OC	Mdm2 MdmX PPI 83 | Mdm2-MdmX conf inactive
Cc1ccc2nc3sc(C(=O)N4CCOCC4)c(N)c3cc2c1	Mdm2 MdmX PPI 59, aSyn UTR inh 100 | Mdm2-MdmX conf 61 | Full FLuc ctr 103
Nc1nonc1-c1nc2ccccc2n1CC(=O)N/N=C/c1ccc(-c2cccc(C(=O)O)c2)o1	none
N/C(=N\c1nc(CSc2nc3ccccc3s2)cc(=O)[nH]1)Nc1ccc(F)cc1	Mdm2 MdmX PPI 57 | Mdm2-MdmX conf 46 | Full FLuc ctr 52
C[C@@]12C(=O)Nc3cc(F)ccc3C(=O)N1[C@H]1c3cc(Br)ccc3OC[C@@H]1[C@@H]2c1ccccc1	Mdm2 MdmX PPI 55.5 (no result: KLF5 inh, aSyn UTR inh) | Mdm2-MdmX conf 51.2 | Full FLuc ctr 36.4
CCc1ccc(C2=NN(c3ccc(S(N)(=O)=O)cc3)C(c3ccc(F)cc3)C2)cc1 (stereo not given)	Mdm2 MdmX PPI 77 | Mdm2-MdmX conf inactive
O=[N+]([O-])c1ccc(-c2ccc(/C=N/Nc3nc(NCc4ccccc4)nc(N4CCOCC4)n3)o2)cc1	Mdm2 MdmX PPI 100 | Mdm2-MdmX conf 90 | Full FLuc ctr 54
COc1ccc(N=C2C(=Nc3ccc(OC)cc3)N(c3ccc(OC)cc3)C(=S)N2C(=O)c2ccc(OC)cc2)cc1	none
CCN1CCN(Cc2ccc(NC(=O)c3ccc(C)c(NC(=O)c4ccc5n[nH]nc5c4)c3)cc2C(F)(F)F)CC1	none (no result: KLF5 inh)
COc1ccc(C(=O)Nn2c(SCC(=O)c3ccccc3)nc3ccccc3c2=O)cc1	Mdm2 MdmX PPI 54 | Mdm2-MdmX conf 52 | Full FLuc ctr 127
CC(=O)NC(c1cccs1)c1cc(F)c2cccnc2c1O (stereo not given)	Mdm2 MdmX PPI 63 (no result: KLF5 inh, aSyn UTR inh) | Mdm2-MdmX conf 67 | Full FLuc ctr inactive
O=C(CC(c1ccccc1)c1ccccc1)Nc1ccc(Cl)cn1	Mdm2 MdmX PPI 59 | Mdm2-MdmX conf 53 | Full FLuc ctr 61
COc1ccccc1CNC(=O)CCCc1nnc2n(C)c(=O)c3sccc3n12	none
N#Cc1c(NCCN)nc(-c2ccccc2)c2c1CCCC2	Mdm2 MdmX PPI 58.3 | Mdm2-MdmX conf inactive
COc1cc(NC(=O)c2ccc(Cl)cc2Cl)ccc1-c1cc2ccccc2oc1=O	Mdm2 MdmX PPI 57 | Mdm2-MdmX conf inactive
CCN1CCN(c2cc(C)c3cc(NC(=O)c4cc(OC)cc(OC)c4)ccc3n2)CC1	none
FC(F)Sc1ccc(NC(=S)NC(c2ccccc2)c2ccccc2)cc1	Mdm2 MdmX PPI 100 | Mdm2-MdmX conf 74 | Full FLuc ctr 38
COc1ccc(S(=O)(=O)N2CCOc3ccccc32)cc1	Mdm2 MdmX PPI 61 | Mdm2-MdmX conf 63 | Full FLuc ctr 54
CN(C)c1ccc(/C=C/c2cccc[n+]2[O-])cc1	none
COCCN(C(=O)CSc1nnc(-c2cccc(F)c2)n1N)c1c(N)n(Cc2ccccc2)c(=O)[nH]c1=O	none (no result: KLF5 inh)
C[C@@H]1CN([C@@H](C)CO)C(=O)Cc2cc(NC(=O)Nc3ccc(C(F)(F)F)cc3)ccc2O[C@@H]1CN(C)S(=O)(=O)c1ccc(Cl)cc1	Mdm2 MdmX PPI 94 (no result: KLF5 inh, aSyn UTR inh) | Mdm2-MdmX conf 53 | Full FLuc ctr 38
N#CC(C#N)=c1ccc2c(c1)NC1(CCCCC1)N=2	Mdm2 MdmX PPI 70.9 | Mdm2-MdmX conf 49.9 | Full FLuc ctr inactive
O=C(N/N=C/c1ccccc1)c1ccc(CN2C(=O)c3cccc4cccc2c34)cc1	none
CCN(C(=O)Cc1c(C(=O)O)n(CC)c2ccccc12)c1cccc(C(F)(F)F)c1	none
CN(C)c1ccc(N=Nc2ccc3ncccc3c2)cc1	none (no result: Mdm2 MdmX PPI, Jurkat NFkB inh, KLF5 inh, 697 NFkB inh, aSyn UTR inh)
O=S(=O)(NCC(Nc1ccc(Cl)cc1)c1ccccc1)c1ccccc1 (stereo not given)	none
CCC(=O)NC(c1cc(Cl)c2ccccc2c1O)C(C)C (stereo not given)	none (no result: KLF5 inh, aSyn UTR inh)
CCOC(CNC(=O)c1cc2c(=O)n(CC)c3ccccc3c2s1)OCC	none
CC1=Nc2ccccc2/C1=C/c1nc(-c2ccc(C)s2)oc1O	none
Cc1ccc(Cl)cc1N1CCN(S(=O)(=O)c2ccc3c(c2)CC(=O)N3C)CC1	none
Cc1cccc(OCC(O)Cn2c(=N)n(CCN3CCCCC3)c3ccccc32)c1 (stereo not given)	Mdm2 MdmX PPI 53 | Mdm2-MdmX conf 46 | Full FLuc ctr 61
COc1ccc(OCC(=O)Nc2nnc(C)s2)cc1	none
Cc1cccc(NC(=O)c2nc[nH]c2C(=O)N[C@@H](Cc2ccccc2)C(=O)OC(C)(C)C)c1	Mdm2 MdmX PPI 63.7 (no result: KLF5 inh) | Mdm2-MdmX conf inactive
O=C(c1ccccc1)c1c[nH]c(C(=O)NNc2ccccc2)c1	none
FC(F)Sc1ccc(NC(=S)NCC2CCCCC2)cc1	Mdm2 MdmX PPI 65 | Mdm2-MdmX conf inactive
CN(c1cccc(NC(=O)CN(c2ccc(F)cc2)S(C)(=O)=O)c1)S(C)(=O)=O	none
Cc1ccccc1CS(=O)(=O)c1ncc(Cl)c(C(=O)Nc2ccc(F)cc2)n1	Mdm2 MdmX PPI 100, aSyn UTR inh 64 (no result: Jurkat NFkB inh, 697 NFkB inh) | Mdm2-MdmX conf 65 | Full FLuc ctr 52
Cc1ccc(OCCC(=O)OCC(=O)NC2CCS(=O)(=O)C2)cc1 (stereo not given)	none (no result: KLF5 inh)
OCC(O)CNC(=S)NC1CCCCC1 (stereo not given)	none
